The source made the active and inactive calls.

Assay [1] relates to Human papillomavirus type 1a protein E7 (residues 44-93). The experiment in a line: HPV1a E7 fragment binders on microarrays, primary screen, biochemical, small-molecule microarray, residues 44-93, 635 nm fluorescence (AID 1108).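 Also: E7 fragment applied at 1 µg/mL in TBST for 1 h at 4 C; score combines spot fluorescence with its signal to noise ratio.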 The following applies: small-molecule microarray binding, fluorescence 635 nm; higher = more signal.
Assay [2] in a line: modulators of HCV replicon luciferase signal, primary screen, HCV replication inhibitor project, Huh7 cells, luciferase reporter (AID 1109).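 Also: huh7 hepatoma cells harbouring a luciferase neomycin HCV replicon reporter; luciferase luminescence as measure of HCV replicon replication; test concentration not given here.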 To be noted: 48 h, higher = more signal. (In general: Replicon systems follow genome replication, usually without infectious particles.)
The target of assay [3] is Left-right determination factor 2 (Homo sapiens) (UniProt O00292). The experiment in a line: LEFTY2 binders on small-molecule microarrays, primary screen, biochemical, small-molecule microarray, 635 nm fluorescence scan (AID 1110). The following applies: LEFTY2 binding, higher = more signal.
Sequence of Left-right determination factor 2 (Homo sapiens) (O00292 whole entry, looked up): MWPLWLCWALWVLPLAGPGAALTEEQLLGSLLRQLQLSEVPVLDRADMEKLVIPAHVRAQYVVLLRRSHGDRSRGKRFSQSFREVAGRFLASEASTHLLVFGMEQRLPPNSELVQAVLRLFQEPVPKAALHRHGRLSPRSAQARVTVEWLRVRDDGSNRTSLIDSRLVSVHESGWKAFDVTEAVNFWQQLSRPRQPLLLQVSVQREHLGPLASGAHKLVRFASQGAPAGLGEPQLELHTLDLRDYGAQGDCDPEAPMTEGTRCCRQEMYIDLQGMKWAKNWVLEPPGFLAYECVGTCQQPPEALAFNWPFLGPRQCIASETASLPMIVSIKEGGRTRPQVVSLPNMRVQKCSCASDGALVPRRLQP
The target of assay [4] is Calmodulin-1 (Homo sapiens) (UniProt P0DP23). The experiment in a line: CALM1 binders on microarrays, EGTA buffer, profiling panel, biochemical, small-molecule microarray, Cy5-labelled CALM1 (AID 1111).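 Also: labelled calmodulin applied in Tris saline Tween buffer holding calcium plus EGTA and DTT.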 To be noted: Cy5-CALM1 binding fluorescence, higher = more signal.
The target is the same in assay [5]. The experiment in a line: calcium-bound CALM1 binders on microarrays, profiling panel, artefact control for SMM control-protein annotation, biochemical, small-molecule microarray, Cy5-labelled CALM1, plus calcium (AID 1112).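 Also: score merges spot fluorescence with signal to noise from triplicate slides.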 To be noted: Cy5-CALM1 binding fluorescence, higher = more signal.
Assay [6] is described as follows: small-molecule microarray binders of probe aWnt5a, primary screen, biochemical, biotinylated probe, 635/667 nm fluorescence (AID 1113).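 Also: score merges 667 nm fluorescence intensity with signal-to-noise per printed feature.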 To be noted: higher = more signal.
A short description of assay [7]: small-molecule microarray binders of probe aShh, primary screen, biochemical, biotinylated probe, 635/667 nm fluorescence (AID 1114).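 Also: probe is biotin-labelled aShh protein from a stem cell growth factor screen; measures binding of labelled protein to compounds printed on the slide; score merges feature fluorescence at 667 nm with signal-to-noise.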 To be noted: higher = more signal.
Assay [8] in a line: small-molecule microarray binders of probe aNog, primary screen, biochemical, biotinylated probe, 635/667 nm fluorescence (AID 1115).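 Also: probe is biotinylated aNog protein used at 0.15 µg/mL for 1 h at 4 C; z-score combines 667 nm fluorescence of each spot with its signal to noise.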 The following applies: higher = more signal.
Assay [9] addresses Torsin-1A-interacting protein 1 (Homo sapiens) (UniProt Q5JTV8). The experiment in a line: LAP1 binders from COS7 cell lysate, primary screen, small-molecule microarray, 635/667 nm fluorescence (AID 1116). To be noted: COS7-hLAP1 lysate binding, 635 nm fluorescence, higher = more signal.
Assay [10] concerns the target Alpha-bungarotoxin (Bungarus multicinctus) (UniProt P60615). The experiment in a line: alpha-bungarotoxin binders on microarray, profiling panel, artefact control for SMM control protein annotation, biochemical, small-molecule microarray, Alexa647 label, 635/667 nm fluorescence (AID 1117). The following applies: alpha-BTX-A647 binding fluorescence, higher = more signal.

In another assay the target is Albumin (Bos taurus) (UniProt P02769). The experiment in a line: bovine serum albumin binders on microarray, profiling panel, artefact control for SMM control protein annotation, biochemical, small-molecule microarray, Alexa647 label, 635/667 nm fluorescence (AID 1118).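 Also: score merges 667 nm emission intensity and signal-to-noise per printed compound spot.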 To be noted: BSA-A647 binding, fluorescence 635 nm, higher = more signal.
Sequence of Albumin (Bos taurus) (P02769 whole entry, looked up): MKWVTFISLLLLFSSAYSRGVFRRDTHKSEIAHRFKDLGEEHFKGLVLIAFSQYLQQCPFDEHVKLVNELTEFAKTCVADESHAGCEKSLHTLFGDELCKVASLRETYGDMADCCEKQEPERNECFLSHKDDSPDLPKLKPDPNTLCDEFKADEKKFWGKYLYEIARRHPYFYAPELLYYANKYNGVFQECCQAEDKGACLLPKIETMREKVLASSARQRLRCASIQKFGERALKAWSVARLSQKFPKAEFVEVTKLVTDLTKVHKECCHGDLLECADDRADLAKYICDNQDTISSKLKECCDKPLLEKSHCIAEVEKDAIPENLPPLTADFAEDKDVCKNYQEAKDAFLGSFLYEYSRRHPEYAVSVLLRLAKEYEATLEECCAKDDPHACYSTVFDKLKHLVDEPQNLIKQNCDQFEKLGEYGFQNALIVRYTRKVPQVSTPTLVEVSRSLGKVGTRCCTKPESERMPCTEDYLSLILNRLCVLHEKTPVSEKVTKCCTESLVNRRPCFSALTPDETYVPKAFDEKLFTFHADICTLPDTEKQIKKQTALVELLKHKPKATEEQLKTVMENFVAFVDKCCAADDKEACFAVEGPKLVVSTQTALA
Assay [11] in a line: small-molecule microarray binders of probe aXIP, primary screen, biochemical, NeuroSMM set, 635/667 nm fluorescence (AID 1119).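 Also: probe is the protein aXip251-270 applied at 1 µg/mL to compound-printed slides; binding of probe to printed compounds measured as 667 nm fluorescence plus signal to noise.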 To be noted: higher = more signal, called active from +8 up or from −8 down.
A short description of assay [12]: small-molecule binders of probe aNOTCH3, primary screen, biochemical, small-molecule microarray, 635/667 nm fluorescence (AID 1120).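 Also: probe is a biotin-tagged antibody raised against NOTCH3 rather than NOTCH3 protein; score merges spot fluorescence near 667 nm with spot signal to noise.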 The following applies: higher = more signal.
Assay [13] can be described thus: small-molecule binders of probe aNOTCH2, primary screen, biochemical, small-molecule microarray, 635/667 nm fluorescence (AID 1121).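 Also: score merges feature fluorescence read at 667 nm with its signal to noise.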 To be noted: higher = more signal.
Assay [14] addresses Carbonic anhydrase 2 (Homo sapiens) (UniProt P00918). The experiment in a line: CAII small-molecule binders, profiling panel, biochemical, small-molecule microarray, Alexa647-labelled CAII (AID 1122). To be noted: CAII-A647 binding fluorescence, higher = more signal.
Assay [15] in a line: COS7 lysate on small-molecule microarray, probe aHis, 635 nm (AID 1123).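 Also: z-score combines 667nm fluorescence intensity with signal-to-noise per printed compound spot.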 To be noted: COS7 cell lysate, fluorescence, higher = more signal.
Assay [16] in a line: compound binding in COS7 lysate, probe aLAP1, primary screen, cell lysate, small-molecule microarray (AID 1124).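 Also: lysate comes from COS7 cells expressing LAP1 and is applied at 0.3 µg/mL; score merges spot fluorescence near 667 nm with signal-to-noise over triplicate slides.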 To be noted: probe aLAP1, fluorescence, higher = more signal.
The subject of another assay is Sam68 (KHDRBS1). The experiment in a line: Sam68 small-molecule binders, primary screen, biochemical, small-molecule microarray, 635 nm fluorescence (AID 1125).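 Also: score merges 667 nm channel intensity with signal to noise over triplicate slides.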 To be noted: small-molecule microarray binding, higher = more signal.
Assay [17] relates to Chordin-like protein 2 (CHRDL2). The experiment in a line: CHRDL2 small-molecule binders, primary screen, biochemical, small-molecule microarray, 635 nm fluorescence (AID 1126).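 Also: printed compound slides probed with Chrdl2 protein at 4 µg/mL for 1 h at 4 C; score merges 667 nm emission intensity with signal to noise over three replicate slides.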 To be noted: small-molecule microarray binding, fluorescence 635 nm; higher = more signal.
In assay [18] the target is Concanavalin-A (Canavalia ensiformis) (UniProt P02866). The experiment in a line: ConA small-molecule binders, primary screen, artefact control for SMM control protein annotation, biochemical, small-molecule microarray, Alexa647 label, 635 nm (AID 1127).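 Also: z combines 667 nm emission intensity with signal-to-noise across three replicate slides.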 The following applies: ConA-A647 binding fluorescence, higher = more signal.
Sequence of Concanavalin-A (Canavalia ensiformis) (P02866 whole entry, looked up): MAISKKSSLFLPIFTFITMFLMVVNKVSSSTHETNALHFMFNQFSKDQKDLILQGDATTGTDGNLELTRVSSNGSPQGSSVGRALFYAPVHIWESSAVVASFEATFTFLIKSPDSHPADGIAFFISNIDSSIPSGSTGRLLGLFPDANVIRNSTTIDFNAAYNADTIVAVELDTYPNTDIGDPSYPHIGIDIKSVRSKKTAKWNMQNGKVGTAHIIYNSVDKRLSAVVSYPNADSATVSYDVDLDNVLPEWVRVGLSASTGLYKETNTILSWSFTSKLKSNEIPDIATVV

Sequence of Alpha-bungarotoxin (Bungarus multicinctus) (P60615 whole entry, looked up): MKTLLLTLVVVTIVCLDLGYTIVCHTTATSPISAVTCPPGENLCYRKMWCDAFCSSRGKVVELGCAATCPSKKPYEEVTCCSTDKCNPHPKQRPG
Sequence of Torsin-1A-interacting protein 1 (Homo sapiens) (Q5JTV8 whole entry, looked up): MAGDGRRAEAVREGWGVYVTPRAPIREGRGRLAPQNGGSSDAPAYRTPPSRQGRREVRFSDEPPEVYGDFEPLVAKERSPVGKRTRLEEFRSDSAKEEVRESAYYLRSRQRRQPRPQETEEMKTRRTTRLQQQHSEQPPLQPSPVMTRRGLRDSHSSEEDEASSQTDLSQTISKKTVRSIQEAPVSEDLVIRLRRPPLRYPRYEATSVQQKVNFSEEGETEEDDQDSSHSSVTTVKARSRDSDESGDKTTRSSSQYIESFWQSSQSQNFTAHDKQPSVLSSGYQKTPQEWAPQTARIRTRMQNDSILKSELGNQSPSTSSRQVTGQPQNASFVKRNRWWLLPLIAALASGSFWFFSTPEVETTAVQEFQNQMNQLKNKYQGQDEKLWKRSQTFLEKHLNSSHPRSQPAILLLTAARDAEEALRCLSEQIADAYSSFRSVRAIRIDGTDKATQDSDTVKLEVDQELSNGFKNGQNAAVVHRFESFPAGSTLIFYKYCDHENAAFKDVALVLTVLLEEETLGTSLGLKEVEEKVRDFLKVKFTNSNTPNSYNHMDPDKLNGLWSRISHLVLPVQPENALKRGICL

With `C=C[C@@H](C)[C@@H](OC(=O)Nc1ccc(SC)cc1)c1ccc(OCCO)cc1`, the composite z-score in [1] is 1.27; in assay [3], -0.0734; in [4], 1.24; in assay [5] it was 0.305; in assay [6] it was -0.0512; in [7], -0.0192. For the same compound, the composite z-score in [8] is -0.358; in [9], 0.882; in assay [10], 0.954; in the assay with Albumin (Bos taurus) it was 0.743; in [12] it was 0.221; in assay [13], -0.0814. Moreover, the composite z-score was 0.715 in [14]; 1.07 in [15]; 0.248 in assay [16]; 0.87 in the assay with Sam68 (KHDRBS1); -0.506 in [17]; 1.1 in [18]. Also, the z-score in assay [2] is -0.181. The composite Z-score in assay [11] is 0.939 (inactive).
`C=C(CCCC)C(=O)CC[C@H](OC(C)=O)c1ccc(OCCO)cc1`: the composite z-score in [1] is -0.319; in [3], -0.0558; in assay [4], -0.0294; in [5], -0.92; in [6], -0.102; in assay [7] it was -0.262. Also, the composite z-score in assay [8] was 0.0989; in assay [9], -0.346; in assay [10], 0.657; with Albumin (Bos taurus), 0.551; in [12], -0.292; in [13], -0.181. Also, the composite z-score in assay [14] was -0.43; in assay [15], -0.543; in assay [16], -0.52; in the assay on Sam68 (KHDRBS1), -0.578; in assay [17], -0.858; in assay [18], 0.924. The z-score in assay [2] was -2.73. Besides, the composite Z-score in assay [11] is 0.517 (inactive).
For the compound `C=C(C(=O)CC[C@H](OC(=O)c1ccccc1-c1ccccc1C(=O)O)c1ccccc1OCCO)C(C)C`, the composite z-score in assay [1] is 0.649; in assay [3], 0.346; in assay [4] it was -0.246; in assay [5], -0.4; in [6], -0.0573; in assay [7], 0.108. In addition, the composite z-score was 0.0718 in assay [8]; 1.31 in [9]; 1.26 in assay [10]; 0.0198 in the assay with Albumin (Bos taurus); -0.0035 in [12]; -0.176 in assay [13]. The composite z-score is 0.52 in [14]; 0.559 in [15]; -0.0566 in assay [16]; 0.974 in the assay on Sam68 (KHDRBS1); 0.0958 in assay [17]; -0.138 in assay [18]. In [2], this compound came in with a z-score of -1.59. Moreover, the composite Z-score in [11] is 0.292 (inactive).
Turning to `CCCNC(=O)[C@@]1(C)c2ccccc2C(=O)N(Cc2ccccc2)[C@H]1c1ccc(CO)cc1`, the composite z-score in [1] is 0.391; in assay [3], -0.626; in [4], -0.0596; in assay [5], 0.095; in assay [6], -0.197; in [7], -0.0421. For the same compound, the composite z-score in assay [8] was -0.378; in assay [9] it was 0.78; in assay [10], -0.612; in the assay with Albumin (Bos taurus), 0.0799; in [12] it was -0.128; in assay [13], 0.0313. Moreover, the composite z-score in assay [14] is 0.71; in [15] it was 2.68; in assay [16], 0.931; in the assay on Sam68 (KHDRBS1) it was 0.526; in assay [17], -1.13; in assay [18], 0.657. Moreover, the z-score in assay [2] stood at 0.398. Further, the composite Z-score in [11] was 2.55 (inactive).
Consider `Cc1c(NC(=O)/C(C#N)=C/c2ccccc2Cl)c(=O)n(-c2ccccc2)n1C`, for which the composite z-score in assay [1] is -0.11; in assay [3] it was 0.453; in assay [4] it was 1.01; in assay [5], -0.154; in assay [6] it was -0.0377; in assay [7], -0.588. The composite z-score in assay [8] is -0.226; in assay [9], 0.858; in assay [10], 0.42; with Albumin (Bos taurus), 0.942; in [12], -0.0048; in assay [13], -0.011. Besides, the composite z-score in assay [14] was determined as 0.704; in assay [15], 1.08; in assay [16] it was 0.237; in the assay with Sam68 (KHDRBS1) it was 0.247; in [17], 0.107; in assay [18], 0.996. This compound also registered a z-score in assay [2] of 0.614. Moreover, the composite Z-score in assay [11] is -0.683 (inactive).
In the case of `CC(=O)n1cc(C(O)C2C=CC3C(=O)N(c4ccccc4)C(=O)C3N2Nc2ccc(C(C)C)cc2)c2ccccc21` (stereo not given), the composite z-score in assay [1] is 0.656; in assay [3] it was -0.0688; in assay [4] it was 2.53; in assay [5], 1.38; in assay [6], -0.0394; in assay [7], 0.0328. Also, the composite z-score in [8] was 1.41; in assay [9] it was 1.68; in assay [10] it was 1.6; with Albumin (Bos taurus), 1.02; in [12] it was 0.328; in [13], 0.08. Further, the composite z-score in [14] is 0.433; in [15], 2.87; in assay [16] it was 0.503; with Sam68 (KHDRBS1), 1.29; in assay [17], 0.0259; in assay [18], 0.764. Also, the z-score in assay [2] was -0.909. The composite Z-score in [11] was 1.19 (inactive).
